Rows were chosen to be rich in hits. Some 2.3% of all compounds tested hit in one or more screens of this group.
AmpC detergent – AmpC beta-lactamase inhibition with detergent present; AmpC hydrolysis of nitrocefin, absorbance 480 nm, 0.01% Triton; AID 485294; 370,000 tested, 0.041% active; Potency, µM (top dose mostly 114 µM), usual class: inhibitors; P00811; further: nearly all actives have a fitted effect of over 25% in size
Target sequence (P00811 whole entry, looked up): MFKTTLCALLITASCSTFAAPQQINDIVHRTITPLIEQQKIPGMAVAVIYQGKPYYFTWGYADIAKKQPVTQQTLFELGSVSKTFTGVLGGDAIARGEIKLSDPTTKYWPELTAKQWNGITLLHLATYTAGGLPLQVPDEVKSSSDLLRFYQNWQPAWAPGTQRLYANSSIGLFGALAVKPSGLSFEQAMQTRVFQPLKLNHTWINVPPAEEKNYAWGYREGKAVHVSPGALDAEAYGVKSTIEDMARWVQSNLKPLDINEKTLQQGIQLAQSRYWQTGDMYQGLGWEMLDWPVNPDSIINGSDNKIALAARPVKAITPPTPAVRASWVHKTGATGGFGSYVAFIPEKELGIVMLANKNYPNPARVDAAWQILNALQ
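20 mM phosphate pH 7.0 + 0.01% (detergent screen) or 0.0001% Triton X-100; 5.3 nM AmpC reagent; cpd preinc 15 min RT; nitrocefin (800 uM stock) to start; A480 q20 s × 4 min; Activity was normalised to no-enzyme and no-compound control wells.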
AmpC no deterg – AmpC beta-lactamase inhibition without detergent; P00811; AID 485341; Potency, µM (series often up to 57.1 µM), usual class: inhibitors; AmpC nitrocefin hydrolysis, absorbance 480 nm, 0.0001% Triton; 330,000 tested, 0.52% active; further: nearly all actives have a fitted effect of over 20% in size
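20 mM phosphate pH 7.0 + 0.01% (detergent screen) or 0.0001% Triton X-100; 5.3 nM AmpC reagent; cpd preinc 15 min RT; nitrocefin (800 uM stock) to start; A480 q20 s × 4 min; Activity was normalised to no-enzyme and no-compound control wells.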
Marburg entry inh – Marburg virus entry inhibition; Marburg virus pseudotyped entry inhibition, cell reporter; Potency, µM (highest dose often 37.8 µM), usual class: inhibitors; 300,000 tested, 1.8% active; calls by dose curve; tested in HEK293 cells
Lassa entry inh – Lassa virus entry inhibition | 300,000 tested, 1.2% active | Lassa virus pseudotype entry inhibition, cell reporter | Potency, µM (highest dose often 37.9 µM), hits mostly inhibitors; calls by dose curve; tested in HEK293 cells; further: nearly all actives have a fitted effect of over 50% in size
AMA1 RON2 block – AMA1-RON2 (P. falciparum) interaction inhibition. Potency, µM (series often up to 58.2 µM), usual class: inhibitors. 360,000 tested, 0.2% active. AID 720542. AlphaScreen AMA1-biotinylated RON2 peptide binding; further: nearly all actives have a fitted effect of over 45% in size
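AMA1 (3D7) with his tag at 25 nM final met compounds first, then biotinylated RON2 peptide at 25 nM; detection used donor plus acceptor beads, 10 µg/mL apiece, read by AlphaScreen after 30 min at room temperature.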
Of the large screens only hits and unclear results are named; the others gave an inactive call; ! = a repeat was not active. Unless noted, the call rests on the fitted dose curve; in most records, active means well fitted curve in the direction sought with a large enough effect; inconclusive means small, poorly fitted or top-dose-only effect, or another doubt; inactive means no such curve, though single readings can be large; an effect the other way counts as inactive or inconclusive.

Cc1c(C(=O)Nc2cccc(F)c2)oc2c1-c1nn(Cc3c(F)cccc3Cl)cc1CC2	none (no result: AmpC no deterg, Marburg entry inh, AMA1 RON2 block)
Nc1c(C(=O)Nc2ccccc2Cl)nnn1Cc1cccc(Cl)c1	none (no result: AmpC no deterg, AMA1 RON2 block)
Cc1ccc(N(C)S(=O)(=O)c2ccc(-c3cnc(C4CC4)o3)cc2)cc1	Lassa entry inh 1.41µM (no result: Marburg entry inh)
C=CCN1C[C@@H](C)N(C(c2ccc(C(=O)N(CC)CC)cc2)c2cccc(OC)c2)C[C@@H]1C (some centres not stated)	none (no result: Marburg entry inh, Lassa entry inh)
Cn1cc(C(=O)NCc2ccc(Cl)cc2)c(=O)c2cc(S(=O)(=O)N3CCCCCC3)ccc21	none (no result: AmpC no deterg, AMA1 RON2 block)
COc1ccc(C2/C=C\CN(C(=O)C3CC3)CC(=O)N2Cc2ccc(F)cc2)cc1 (configuration not stated)	none (no result: Marburg entry inh, Lassa entry inh)
Cc1cccc(-n2c(SCC(=O)Nc3ccccc3Cl)nc3n[nH]c(C)c3c2=N)c1	none (no result: AmpC no deterg, Marburg entry inh, AMA1 RON2 block)
NC(Cc1ccc(O)c([N+](=O)[O-])c1)C(=O)O (configuration not stated)	none
CCN(CC)c1ccc(/C=N/OCC(=O)N2CCCc3ccccc32)cc1	AMA1 RON2 block 28µM
CCn1c(NCc2cc(Br)ccc2NS(=O)(=O)c2ccc(C)cc2)nc2ccccc21	Marburg entry inh inconclusive, Lassa entry inh inconclusive
CCN(CC)CCOC(=O)c1ccc(N/C=C(/C#N)c2nc(-c3ccc4c(c3)OCO4)cs2)cc1	Marburg entry inh inconclusive, AMA1 RON2 block inconclusive
CC(=O)c1sc(NCc2ccccc2)nc1C	Lassa entry inh inconclusive
COc1ccc(C)cc1S(=O)(=O)NCC(c1cccs1)S(=O)(=O)c1ccc(C)cc1 (configuration not stated)	Lassa entry inh inconclusive (no result: AmpC no deterg, Marburg entry inh, AMA1 RON2 block)
COc1ccc(C(=O)NCc2nnnn2-c2ccc(C)c(C)c2)cc1	none (no result: AmpC no deterg, Marburg entry inh, AMA1 RON2 block)
C#CCn1cc(/C=N/NC(=O)c2cc3ccccc3o2)c2ccccc21	AmpC detergent inconclusive, AmpC no deterg 28µM, Marburg entry inh inconclusive, Lassa entry inh inconclusive
COc1cccc(C(=O)Nc2cccc(-c3nnc(-c4ccco4)o3)c2)c1	AmpC detergent inconclusive, Marburg entry inh inconclusive, Lassa entry inh inconclusive
Cc1c(-c2ccccc2)c(=O)oc2cc(O)ccc12	none (no result: Marburg entry inh, Lassa entry inh)
CCN(CC)S(=O)(=O)c1ccc(N/N=C/c2ccc(O)cc2O)nc1	Marburg entry inh 3.3µM, Lassa entry inh 2.3µM
Nc1nc(N)c2nc(CNc3ccc(C(=O)N[C@H](CCC(=O)O)C(=O)O)cc3)cnc2n1	none (no result: AmpC detergent, AmpC no deterg, Lassa entry inh, AMA1 RON2 block)
O=C(NCc1nnc(SCc2ccc(F)cc2)n1-c1ccc(F)cc1)C12CC3CC(CC(C3)C1)C2	Marburg entry inh 8.9µM, Lassa entry inh inconclusive
CC(CCN1CCCc2nc(C)c(C)cc21)=NO[C@@H](C)CN1CCCCc2nc(C)c(C)cc21	none (no result: AmpC detergent, AmpC no deterg, Lassa entry inh, AMA1 RON2 block)
Cc1ccc(-c2ccc(=O)n(CC(=O)NC(C)c3ccccc3)n2)cc1 (configuration not stated)	Lassa entry inh inconclusive (no result: AmpC no deterg, Marburg entry inh, AMA1 RON2 block)
N[C@@H](Cc1ccc(O)c(O)c1)C(=O)O	Marburg entry inh 16µM!, Lassa entry inh inconclusive, AMA1 RON2 block inconclusive (no result: AmpC detergent, AmpC no deterg)
C[N+](C)(C)CCC(=O)c1cccc2ccccc12	Marburg entry inh 4.47µM (no result: AmpC detergent, AmpC no deterg, Lassa entry inh, AMA1 RON2 block)
N[C@@H](Cc1cc(I)c(Oc2ccc(O)c(I)c2)c(I)c1)C(=O)O	AmpC detergent inconclusive, AmpC no deterg 3.2µM!, Lassa entry inh inconclusive
O=C(c1cccc(S(=O)(=O)N2CCc3ccccc3C2)c1)N1CCN(c2ccccc2)CC1	Marburg entry inh inconclusive, Lassa entry inh 16µM
COC(=O)c1ccccc1-c1c2ccc(=N)cc-2oc2cc(N)ccc12	AmpC detergent inconclusive, Marburg entry inh inconclusive, Lassa entry inh 7.9µM
COCCSc1nnc(NC(=O)CCS(=O)(=O)c2ccccc2)s1	Marburg entry inh 11µM
O=C(c1cccs1)N1C[C@H](O)[C@H](n2cc(C3CC3)nn2)C[C@@H]1c1ccccc1	none (no result: AmpC detergent, AmpC no deterg, Marburg entry inh, AMA1 RON2 block)
Cc1ccc2nc(-c3ccncc3)cc(-c3ccccc3)c2c1	Marburg entry inh 13µM
Cc1ccc(N2C(=O)c3ccccc3C2O)nc1 (configuration not stated)	Marburg entry inh 2.06µM, Lassa entry inh 3.66µM (no result: AMA1 RON2 block)
CC(C)NC[C@@H](O)COc1cccc2ccccc12	AmpC detergent inconclusive, Marburg entry inh 18µM (no result: Lassa entry inh)
COc1ccc(OC)c(/C=N/NC(=O)c2cc3c(OC)cc(OC)cc3[nH]2)c1	Marburg entry inh inconclusive, Lassa entry inh inconclusive
c1ccc(CCn2c3ccccc3c3nnc(SCc4ccc5nonc5c4)nc32)cc1	AmpC detergent inconclusive, Marburg entry inh 3.3µM, Lassa entry inh 5.8µM

Screening data deposited in PubChem BioAssay by National Center for Advancing Translational Sciences (NCATS).
